Measured values: PubChem BioAssay (NCATS)
Records with an inconclusive call do not appear. A call without a number means that no potency is given here. Calls of active or inactive are those of the source. Calls follow the shape of the dose curve; as a rule, active = well fitted cell-killing curve with a large enough effect; inconclusive = small, poorly fitted or top-dose-only effect, or effect the other way; inactive = no such curve, though single readings can be large or run the other way.

Key:
[1] = Quantitative High-Throughput drug screen in 47 multiple myeloma cell lines against the NCATS MIPE library collection: PE2_PLB cell viability assay (AID 1919869); settings: PE2_PLB myeloma cells viability, ATP luminescence, 48 h; series mostly up to 45.8 µM; also: nearly all actives have a fitted effect of over 35% in size
Outline: (§1)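 Readout: median RLU from CellTiter-Glo after 5 min at room temperature. Preceding step was 48 h drug treatment of 500 cells/well at 37 °C, 5% CO2, with DMSO-only and media-only control wells.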

[2] = Quantitative High-Throughput drug screen in 47 multiple myeloma cell lines against the NCATS MIPE library collection: RPMI8226_ATCC cell viability assay (AID 1919871); settings: RPMI8226 myeloma viability, CellTiter-Glo ATP luminescence, 48 h; series mostly up to 45.8 µM; also: nearly all actives have a fitted effect of over 30% in size
Outline: as §1

[3] = Quantitative High-Throughput drug screen in 47 multiple myeloma cell lines against the NCATS MIPE library collection: KMS28BM_JCRB cell viability assay (AID 1919874); settings: CellTiter-Glo ATP, 48 h; series mostly up to 45.8 µM; also: nearly all actives have a fitted effect of over 35% in size
Outline: as §1

[4] = Quantitative High-Throughput drug screen in 47 multiple myeloma cell lines against the NCATS MIPE library collection: OPM2_DSMZ cell viability assay (AID 1919872); settings: OPM2 myeloma viability, CellTiter-Glo ATP luminescence, 48 h; series mostly up to 45.8 µM; also: nearly all actives have a fitted effect of over 30% in size
Outline: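 Inhibition of cell viability is measured here. Each line was plated at 500 cells per well, treated with MIPE 4.0 drugs, kept 48 hours at 37C, then assayed for ATP content by CellTiter-Glo luminescence.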

[5] = Quantitative High-Throughput drug screen in 47 multiple myeloma cell lines against the NCATS MIPE library collection: KMS11_JCRBsus cell viability assay (AID 1919873); settings: KMS11 myeloma viability, CellTiter-Glo ATP luminescence, 48 h; series mostly up to 45.8 µM; also: nearly all actives have a fitted effect of over 50% in size
Outline: as §1

[6] = Quantitative High-Throughput drug screen in 47 multiple myeloma cell lines against the NCATS MIPE library collection: PCM6_Riken cell viability assay (AID 1919870); settings: CellTiter-Glo ATP, 48 h; series mostly up to 45.8 µM; also: nearly all actives have a fitted effect of over 30% in size
Outline: as §1
Potency is read from the fitted curve at half-maximal effect.

| Compound | Potency [1] | Potency [2] | Potency [3] | Potency [4] | Potency [5] | Potency [6] |
| --- | --- | --- | --- | --- | --- | --- |
| CCOc1cc(C(=O)Nc2ccc(Cl)c(-c3nc4ccccc4[nH]3)c2)cc(OCC)c1OCC | 8.33 µM (active) | 18.7 µM (active) | inactive | – | – | – |
| NCCCC(N)(C(=O)O)C(F)F (stereo unspecified) | inactive | – | – | inactive | 18.7 µM (active) | – |
| O=C1CCCC2=C1C(c1[nH]ncc1Cl)N=C(Nc1nc3ccccc3o1)N2 (stereo unspecified) | 0.526 µM (active) | – | – | inactive | – | – |
| CCOC(=O)N[C@@H]1CC[C@@H]2[C@@H](C1)C[C@H]1C(=O)O[C@H](C)[C@H]1[C@@H]2C=Cc1ccc(-c2cccc(F)c2)cn1 | – | 18.7 µM (active) | – | inactive | – | inactive |
| COc1cc(F)c(F)c(Nc2ccc(I)cc2F)c1NS(=O)(=O)C1(C[C@H](O)CO)CC1 | – | 10.5 µM (active) | 20.9 µM (active) | inactive | 16.6 µM (active) | 14.8 µM (active) |
| Cc1ccccc1C(C(=O)NC1CCCC1)N(C(=O)Cn1cnc2ccccc21)c1cccc(F)c1 (stereo unspecified) | – | 3.72 µM (active) | – | – | – | inactive |
| c1ccc([C@H]2CN3CCSC3=N2)cc1 | inactive | – | inactive | inactive | inactive | – |
| COc1cc2nccc(Oc3ccc(NC(=O)NC4CC4)c(Cl)c3)c2cc1C(N)=O | – | 20.9 µM (active) | 16.6 µM (active) | 13.2 µM (active) | 20.9 µM (active) | 16.6 µM (active) |
| CNC[C@H](O)c1cccc(O)c1 | inactive | – | – | inactive | inactive | – |
| CNCc1ccc(-c2[nH]c3cc(F)cc4c3c2CCNC4=O)cc1 | inactive | – | – | inactive | – | – |
| CNC(=O)c1ccc(N2C(=S)N(c3ccc(C#N)c(C(F)(F)F)c3)C(=O)C2(C)C)cc1F | inactive | – | – | inactive | – | – |
| CCC(C)N(C)C(=O)c1cc2ccccc2c(-c2ccccc2Cl)n1 (stereo unspecified) | – | – | – | – | – | 16.6 µM (active) |
| CCOc1ccc(Cc2cc([C@@H]3O[C@H](CO)[C@@H](O)[C@H](O)[C@@H]3O)ccc2Cl)cc1 | inactive | – | inactive | inactive | inactive | – |
| CCn1c(-c2nonc2N)nc2cnc(Oc3cccc(NC(=O)c4ccc(OCCN5CCOCC5)cc4)c3)cc21 | 10.5 µM (active) | – | 5.26 µM (active) | – | 11.8 µM (active) | – |
| CC(=O)Oc1ccccc1C(=O)O | – | inactive | 9.35 µM (active) | inactive | 10.5 µM (active) | 5.26 µM (active) |
| Cc1ccccc1C(OCCN(C)C)c1ccccc1 (stereo unspecified) | inactive | – | – | inactive | inactive | – |
| Cc1cc(-c2ccc(CC(=O)Nc3ccc(-c4cccnc4)cc3)cc2)ccn1 | – | 5.9 µM (active) | – | inactive | 20.9 µM (active) | 11.8 µM (active) |
| Cc1cc(SCc2sc(-c3ccc(C(F)(F)F)cc3)nc2C)ccc1OCC(=O)O | – | 14.8 µM (active) | – | inactive | – | inactive |
| CCOC(=O)C1=C[C@]2(CC)CCCN3CCc4c(n1c1ccccc41)[C@@H]32 | – | 14.8 µM (active) | 8.33 µM (active) | 26.4 µM (active) | 8.33 µM (active) | 8.33 µM (active) |
| CCOc1cc(C=C2C(=O)N(c3ccccc3)N=C2C)cc(Cl)c1OCC(=O)OC | – | inactive | – | inactive | inactive | 16.6 µM (active) |
| O=C(Nc1ccc(F)c(C(F)(F)F)c1)Nc1nnc(-c2ccncc2)s1 | – | – | – | – | – | 1.87 µM (active) |
| COc1ccc(-c2ccc3c(N4CCOCC4)nc(N4C[C@@H](C)O[C@@H](C)C4)nc3n2)cc1CO | – | 0.0935 µM (active) | 1.32 µM (active) | 1.18 µM (active) | 0.059 µM (active) | 1.48 µM (active) |

| Compound | Potency [1] | Potency [2] | Potency [3] | Potency [4] | Potency [5] | Potency [6] |
| --- | --- | --- | --- | --- | --- | --- |
| O=C1[C@H](Cc2ccc(O)cc2)N2C(=O)CCN(C(=O)NCc3ccccc3)[C@H]2CN1Cc1cccc2ccccc12 | 4.69 µM (active) | – | – | – | 1.66 µM (active) | – |
| Cc1ccnc(NS(=O)(=O)c2ccc(NC(=O)Nc3ccc(S(=O)(=O)Nc4nccc(C)n4)cc3)cc2)n1 | – | – | – | – | – | 4.69 µM (active) |
| CN[C@@H](C)C(=O)N[C@H]1CCCC[C@H]2CC[C@@H](C(=O)N[C@@H](c3ccccc3)c3cn(CCCCc4ccc(CCCCn5cc([C@@H](NC(=O)[C@@H]6CC[C@@H]7CCCC[C@H](NC(=O)[C@H](C)NC)C(=O)N76)c6ccccc6)nn5)cc4)nn3)N2C1=O | 18.7 µM (active) | – | – | inactive | inactive | – |
| CC(C)NCC(O)COc1ccc(COCCOC(C)C)cc1 (stereo unspecified) | – | inactive | – | inactive | – | inactive |
| CC(C)(C)OC(=O)CN(Cc1ccc(Cl)cc1)Cc1ccc([N+](=O)[O-])s1 | – | – | – | – | – | inactive |
| Nc1nc2ccc(OC(F)(F)F)cc2s1 | inactive | – | inactive | 18.7 µM (active) | inactive | – |
| CC1(C)CNc2cc(NC(=O)c3cccnc3NCc3ccncc3)ccc21 | – | 18.7 µM (active) | inactive | – | 20.9 µM (active) | 1.32 µM (active) |
| CCOC(=O)N1CCC(=C2c3ccc(Cl)cc3CCc3cccnc32)CC1 | – | – | – | – | 20.9 µM (active) | inactive |
| N=c1nc(N2CCCCC2)cc(N)n1O | – | inactive | – | – | inactive | 23.5 µM (active) |
| OC[C@H](Cc1ccccc1)Nc1nc(Oc2ccc3c(c2)CCC3)nc2c1ncn2Cc1ccc(-c2ccccc2)cc1 | – | – | inactive | inactive | – | inactive |
| OCCn1cc(-c2cnc3nnn(Cc4ccc5ncccc5c4)c3n2)cn1 | – | – | inactive | – | inactive | inactive |
| CC1(C)Cc2c(-c3ccccc3)c(-c3ccc(Cl)cc3)c(CC(=O)O)n2C1 | – | – | 16.6 µM (active) | 23.5 µM (active) | 18.7 µM (active) | 20.9 µM (active) |
| Cc1[nH]c(=O)c(C#N)cc1-c1ccc2nccn2c1 | – | inactive | inactive | inactive | inactive | 2.64 µM (active) |
| O=NN(CCCl)C(=O)NCCCl | – | – | – | inactive | – | inactive |
| Fc1ccc(Cl)cc1-c1nc(Nc2ccncc2)c2nccnc2n1 | – | – | – | inactive | – | 5.9 µM (active) |
| OC(CCN1CCCCC1)(c1ccccc1)C1CC2C=CC1C2 (stereo unspecified) | – | – | inactive | inactive | – | inactive |
| COc1c(Cl)cc2c([nH]c3cnccc32)c1NC(=O)c1cccnc1C | – | – | 26.4 µM (active) | inactive | 23.5 µM (active) | 1.66 µM (active) |
| CCCS(=O)(=O)Nc1ccc(F)c(C(=O)c2c[nH]c3ncc(-c4ccc(Cl)cc4)cc23)c1F | – | – | – | – | 8.33 µM (active) | 5.26 µM (active) |
| Clc1cccc(Cl)c1NC1=NCCN1 | – | – | – | inactive | – | inactive |
| Cc1ccc(N(CC2=NCCN2)c2cccc(O)c2)cc1 | – | – | – | – | 18.7 µM (active) | inactive |
| Clc1ccc(Nc2nnc(Cc3ccncc3)c3ccccc23)cc1 | – | – | – | inactive | – | 14.8 µM (active) |
| c1ccc(-c2nn3c(c2-c2ccnc4cc(OCCN5CCOCC5)ccc24)CCC3)nc1 | – | 20.9 µM (active) | inactive | – | – | 1.48 µM (active) |

| Compound | Potency [1] | Potency [2] | Potency [3] | Potency [4] | Potency [5] | Potency [6] |
| --- | --- | --- | --- | --- | --- | --- |
| O=C1CCc2cc(OCCCCc3nnnn3C3CCCCC3)ccc2N1 | – | – | – | inactive | inactive | inactive |
| Cc1ccc(-n2nc(C(C)(C)C)cc2NC(=O)Nc2ccc(OCCN3CCOCC3)c3ccccc23)cc1 | – | – | – | inactive | – | 23.5 µM (active) |
| CCCS(=O)(=O)Nc1ccc(F)c(C(=O)c2c[nH]c3ncc(Cl)cc23)c1F | – | – | – | inactive | 26.4 µM (active) | 11.8 µM (active) |
| Nc1ccc(S(=O)(=O)Nc2ccnn2-c2ccccc2)cc1 | – | inactive | inactive | inactive | – | inactive |
| CNC(=O)c1ccc(C)c(-n2c(C)cc(OCc3ccc(F)cc3F)c(Br)c2=O)c1 | – | inactive | inactive | inactive | – | 14.8 µM (active) |
| NC(=O)c1ccc(-c2nc(-c3ccc4c(c3)OCCO4)c(-c3ccccn3)[nH]2)cc1 | – | – | inactive | 14.8 µM (active) | inactive | 13.2 µM (active) |
| OC(CN1CCC(Cc2ccc(F)cc2)CC1)c1ccc(Cl)cc1 (stereo unspecified) | – | – | – | inactive | inactive | inactive |
| O=c1n(CCCN2CCN(c3cccc(Cl)c3)CC2)nc2ccccn12 | – | – | – | inactive | inactive | inactive |
| CS(=O)(=O)Oc1ccc2c(NC(N)=O)c(C(=O)c3ccc(Cl)cc3Cl)oc2c1 | – | – | 2.35 µM (active) | inactive | 5.26 µM (active) | 20.9 µM (active) |
| COc1ccc(CCN2CCN(CCCc3ccccc3)CC2)cc1OC | – | – | 2.09 µM (active) | – | – | inactive |
| COc1ccc([C@@H]2CC(=O)c3c(O)cc(O[C@@H]4O[C@H](CO[C@@H]5O[C@@H](C)[C@H](O)[C@@H](O)[C@@H]5O)[C@@H](O)[C@H](O)[C@@H]4O)cc3O2)cc1O | – | – | inactive | inactive | inactive | inactive |
| CC(C)(Sc1ccc(CCN(CCCCC2CCCCC2)C(=O)NC2CCCCC2)cc1)C(=O)O | – | 4.18 µM (active) | inactive | – | inactive | inactive |
| Oc1cccc(-c2nc(N3CCOCC3)c3oc4ncccc4c3n2)c1 | – | – | – | 0.136 µM (active) | – | 0.54 µM (active) |
| COc1ccc2nc(S(=O)Cc3ncc(C)c(OC)c3C)[nH]c2c1 (stereo unspecified) | – | inactive | – | – | inactive | 20.9 µM (active) |
| Cc1cn[nH]c1 | – | – | 0.0469 µM (active) | 4.18 µM (active) | 0.166 µM (active) | 0.0833 µM (active) |
| Cc1c(CCOc2ccc(C(=O)O)cc2)c2cc(Cl)ccc2n1C(c1ccccc1)c1ccccc1 | – | – | – | – | inactive | inactive |
| Nc1nc2[nH]cc(CCc3ccc(C(=O)N[C@@H](CCC(=O)O)C(=O)O)cc3)c2c(=O)[nH]1 | – | – | – | inactive | 0.59 µM (active) | inactive |
| COCC(=O)NCC=Cc1ccc2ncnc(Nc3ccc(Oc4ccc(C)nc4)c(C)c3)c2c1 | – | 16.6 µM (active) | – | – | 18.7 µM (active) | 20.9 µM (active) |
| CCC(C)(C)C(=O)O[C@H]1C[C@@H](C)C=C2C=C[C@H](C)[C@H](CC[C@@H]3C[C@@H](O)CC(=O)O3)[C@H]21 | – | – | – | – | 13.2 µM (active) | – |
| COc1ccc(-c2c(-c3ccc(O)cc3O)n[nH]c2C)cc1 | – | – | – | inactive | 48.1 µM (active) | – |
| CCN(CC)CCCC(C)Nc1nc(C)cc(Nc2ccc3nc(C)cc(N)c3c2)n1 (stereo unspecified) | – | inactive | inactive | inactive | inactive | – |
